{"source": "PubChem BioAssay (Tox21)", "note": "Results filed as inconclusive are left out. Active and inactive are the calls of the source. Calls come from the whole dose curve; as a rule, active = well fitted cell-killing curve with a large enough effect in the repeat runs; inconclusive = weak or mixed curves, or effect the other way; inactive = no such curve, though single readings can be large or run the other way. % is set by controls: 0 for no effect and ±100 for the full control effect.", "data": [{"assay": "qHTS assay to identify small molecule antagonists of the vitamin D receptor (VDR) signaling pathway - cell viability counter screen (AID 743225); note: nearly all actives have a fitted effect of over 50% in size", "settings": "VDR-bla HEK293T viability, CellTiter-Glo luminescence, 16 h; series mostly up to 61 µM; viability change, negative = cytotoxic: at the top concentration", "description": "U.S. Tox21 Program National Center for Advancing Translational Sciences [NCATS] NIH Chemical Genomics Center [NCGC] U.S. Environmental Protection Agency [EPA] National Institutes of Environmental Health Sciences [NIEHS] National Toxicology Program [NTP] U.S. Food and Drug Administration [FDA] Tox21 Assay Overview: The vitamin D receptor (VDR), a member of nuclear hormone receptor superfamily, plays a critical role in calcium homeostasis and bone metabolism. It is also involved in cell differentiation and growth, and thrombogenicity. To identify the compounds that inhibit VDR signaling, the VDR-UAS-bla HEK 293T cell line (Invitrogen, Carlsbad, CA, USA) containing a beta-lactamase reporter gene under the control of an upstream activator sequence (UAS) was used to screen the Tox21 10K compound library. The cytotoxicity of the Tox21 compound library against the VDR-bla cell line was tested in parallel by measuring the cell viability using CellTiter-Glo assay (Promega, Madison, WI) in the same wells.\nTox21 Assay Protocol Summary: VDR-bla cells were dispensed at 2,000 cells/5 uL of assay medium per well into black wall/clear-bottom 1536-well plates using a Multidrop Combi (Thermo Fisher Scientific, Waltham, MA) dispenser. After the assay plates were incubated at a 37C and 5% CO2 for 4 h, 23 nL of compounds dissolved in DMSO, positive controls or DMSO only was transferred to the assay plate by a Pintool station (Kalypsys, San Diego, CA), followed by addition of 1 uL of 1-alpha, 25-Dihydroxy Vitamin D3 (3 nM, final concentration in the wells) using a Bioraptr Flying Reagent Dispenser (FRD) workstation (Beckman Coulter, Indianapolis, IN). The plates were incubated at 37C and 5% CO2 for 16 h, and then 1 uL of LiveBLAzerTM B/G FRET substrate was added using a Bioraptr FRD. The plates were incubated at room temperature for 2 h and fluorescence intensity was measured by an Envision plate reader (PerkinElmer, Shelton, CT). For cell viability readout that measures cytotoxicity, 3 ul/well of CellTiter-Glo reagent was added into the assay plates using a Bioraptr FRD. After 30 min incubation at room temperature, the luminescence intensity in the plates was measured using a ViewLux plate reader (PerkinElmer).", "values": [{"smiles": "CCCCCCCCCCCCCCCCCCOCC(O)CO", "note": "(stereo not given)", "viability change, negative = cytotoxic": "0.51% (inactive)"}, {"smiles": "COC(=O)CCCC(=O)O", "viability change, negative = cytotoxic": "4.27% (inactive)"}, {"smiles": "CCCCN(CCO)CCO", "viability change, negative = cytotoxic": "-1% (inactive)"}, {"smiles": "C1CCCCCCCCCCC1", "viability change, negative = cytotoxic": "-9.62% [at 28.5 µM] (inactive)"}, {"smiles": "C=C(C)[C@H]1CC=C(C)CC1", "viability change, negative = cytotoxic": "0% (inactive)"}, {"smiles": "NS(=O)(=O)c1cc2c(cc1Cl)NC(CSCc1ccccc1)=NS2(=O)=O", "viability change, negative = cytotoxic": "13.3% (inactive)"}, {"smiles": "CC(=O)CCc1ccc(O)cc1", "viability change, negative = cytotoxic": "-6.14% (inactive)"}, {"smiles": "CCCCC1CCCCC(=O)O1", "note": "(stereo not given)", "viability change, negative = cytotoxic": "1.28% (inactive)"}, {"smiles": "OCCN1C[C@H](O)[C@@H](O)[C@H](O)[C@H]1CO", "viability change, negative = cytotoxic": "3.1% (inactive)"}, {"smiles": "CC(C)CCOC(=O)CC(C)C", "viability change, negative = cytotoxic": "10.2% (inactive)"}, {"smiles": "O=c1[nH]c(=O)n([C@H]2O[C@H](CO)[C@@H](O)[C@@H]2O)cc1/C=C\\Br", "viability change, negative = cytotoxic": "-0.982% (inactive)"}, {"smiles": "COc1ccc(NC(C)=O)cc1", "viability change, negative = cytotoxic": "17.2% [at 78.8 µM] (inactive)"}, {"smiles": "Cn1ccc2cc3c(cc21)CCN3C(=O)Nc1cccnc1", "viability change, negative = cytotoxic": "-5.76% [at 28.5 µM] (inactive)"}, {"smiles": "NC(=O)CCCCC1CCSS1", "note": "(stereo not given)", "viability change, negative = cytotoxic": "-0.0052% (inactive)"}, {"smiles": "CC(C)(C)C(=O)/C=C/c1ccc(Cl)cc1", "viability change, negative = cytotoxic": "8.42% (inactive)"}, {"smiles": "O=C(O)c1ccc[n+]([O-])c1", "viability change, negative = cytotoxic": "28.9% (inactive)"}, {"smiles": "OC1OC[C@@H](O)[C@H](O)[C@H]1O", "note": "(stereo not given in full)", "viability change, negative = cytotoxic": "6.47% (inactive)"}, {"smiles": "Cc1ccccc1C(=O)O", "viability change, negative = cytotoxic": "-9.85% (inactive)"}, {"smiles": "NC(N)=NS(=O)(=O)c1ccc(N)cc1", "viability change, negative = cytotoxic": "9.22% (inactive)"}, {"smiles": "N#CCc1ccccc1[N+](=O)[O-]", "viability change, negative = cytotoxic": "-1.91% (inactive)"}, {"smiles": "Cc1onc(-c2ccccc2)c1-c1ccc(S(N)(=O)=O)cc1", "viability change, negative = cytotoxic": "-0.419% (inactive)"}, {"smiles": "COc1cc(CCC(C)=O)ccc1O", "viability change, negative = cytotoxic": "-1.19% (inactive)"}, {"smiles": "NC(=O)c1c(Cl)cccc1Cl", "viability change, negative = cytotoxic": "-6.98% (inactive)"}, {"smiles": "COC(C(=O)O)c1ccccc1", "note": "(stereo not given)", "viability change, negative = cytotoxic": "5.24% (inactive)"}, {"smiles": "COCCOC(=O)CC#N", "viability change, negative = cytotoxic": "8.86% (inactive)"}, {"smiles": "NC1CCN(c2cccc(Cl)n2)CC1", "viability change, negative = cytotoxic": "6.16% (inactive)"}, {"smiles": "CC(C)COC(=O)c1ccccc1O", "viability change, negative = cytotoxic": "0.29% (inactive)"}, {"smiles": "N[C@@H](CS)C(=O)O", "viability change, negative = cytotoxic": "-14.4% [at 78.8 µM] (inactive)"}, {"smiles": "CCN1CCCC1CNC(=O)c1cc(S(N)(=O)=O)ccc1OC", "note": "(stereo not given)", "viability change, negative = cytotoxic": "-28.6% (inactive)"}, {"smiles": "COC(=O)C1=C(C)NC(C)=C(C(=O)OCC(C)=O)C1c1ccccc1[N+](=O)[O-]", "note": "(stereo not given)", "viability change, negative = cytotoxic": "1.49% (inactive)"}, {"smiles": "CN(C)C(=O)C(CCN1CCC(O)(c2ccc(Cl)cc2)CC1)(c1ccccc1)c1ccccc1", "viability change, negative = cytotoxic": "-1.46% (inactive)"}, {"smiles": "COc1cc(O)cc(O)c1", "viability change, negative = cytotoxic": "24.1% (inactive)"}, {"smiles": "CCN(CC)S(=O)(=O)c1ccc(C(=O)O)cc1", "viability change, negative = cytotoxic": "12.6% (inactive)"}, {"smiles": "CC(O)CN(CCCN(C)C)CCCN(C)C", "note": "(stereo not given)", "viability change, negative = cytotoxic": "-3.03% (inactive)"}, {"smiles": "OCC(O)[C@@H](O)[C@H](O)[C@H](O)CO[C@H]1O[C@H](CO)[C@@H](O)[C@H](O)[C@H]1O", "note": "(stereo not given in full)", "viability change, negative = cytotoxic": "6.34% (inactive)"}, {"smiles": "CC(C)[N+](C)(C)CC(O)COc1cccc2ccccc12", "note": "(stereo not given)", "viability change, negative = cytotoxic": "-3.84% (inactive)"}, {"smiles": "CCc1cc(S(=O)(=O)O)c2cc(C(C)C)cccc1-2", "viability change, negative = cytotoxic": "11.5% (inactive)"}, {"smiles": "CCCCCCCCCCCCI", "viability change, negative = cytotoxic": "-0.0848% [at 78.8 µM] (inactive)"}, {"smiles": "COc1cc(C)cc(O)c1", "viability change, negative = cytotoxic": "9.57% (inactive)"}, {"smiles": "O=S(=O)(O)c1ccccc1O", "viability change, negative = cytotoxic": "17.7% (inactive)"}]}]}
